This is an account of results in PubChem BioAssay (NCATS).

The nature of assay [1]: qHTS for Inhibitors of the Functional Ribonucleoprotein Complex (vRNP) of Lassa (LASV) Arenavirus: LASV Primary Screen - GLuc reporter signal (AID 1347082; calls by dose curve; tested in HEK293 reporter line; also: nearly all actives have a fitted effect of over 60% in size). In general terms: Quantitative high-throughput screening tests each substance at several concentrations.
Assay [2] in a line: qHTS for Inhibitors of the Functional Ribonucleoprotein Complex (vRNP) of Lassa (LASV) Arenavirus: Viability assay - alamar blue signal for LASV Primary Screen (AID 1347083; calls by dose curve; tested in HEK293 reporter line; also: nearly all actives have a fitted effect of over 80% in size).
Assay [3] is described as follows: qHTS for Inhibitors of the Functional Ribonucleoprotein Complex (vRNP) of Lymphocytic Choriomeningitis Arenaviruses (LCMV): Viability assay - alamar blue signal for LCMV Primary Screen (AID 1347085; calls by dose curve; tested in HEK293 reporter line; also: nearly all actives have a fitted effect of over 80% in size).
Assay [4] concerns the target Nucleoprotein (Lymphocytic choriomeningitis virus (strain Armstrong)) (UniProt P09992). The experiment in a line: qHTS for Inhibitors of the Functional Ribonucleoprotein Complex (vRNP) of Lymphocytic Choriomeningitis Arenaviruses (LCMV): LCMV Primary Screen - GLuc reporter signal (AID 1347086). Also: nearly all actives have a fitted effect of over 70% in size.
Assay [5] in a line: qHTS of pediatric cancer cell lines to identify multiple opportunities for drug repurposing: Primary screen for A673 cells (AID 1347092; active = well fitted cell-killing curve with a large enough effect; also: nearly all actives have a fitted effect of over 45% in size). Summed up:
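A673 cells (500-1,000 cells/well) were treated 48 hours at 37 degrees C with compounds at 11-point (0.78 nM to 46 µM) or 8-point (0.59 nM to 46 µM) dilutions. Viability read by CellTiter-Glo luminescence; concentration-response curves fitted.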

Assay [6] in a line: qHTS of pediatric cancer cell lines to identify multiple opportunities for drug repurposing: Primary screen for SK-N-MC cells (AID 1347093; active = well fitted cell-killing curve with a large enough effect). A digest of the protocol: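 Metabolically active cells were quantified by ATP-dependent luminescence (CellTiter-Glo, 15 min at room temperature) following 48 h treatment. Cells had been plated at 500-1,000 per well and settled for 5 h beforehand.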

Inconclusive results are not listed. Active and inactive are the calls of the source. Unless noted, calls follow the shape of the full dose curve.
Potency is read from the fitted curve at half-maximal effect.

Nucleoprotein (Lymphocytic choriomeningitis virus (strain Armstrong)), sequence (P09992 whole entry, looked up): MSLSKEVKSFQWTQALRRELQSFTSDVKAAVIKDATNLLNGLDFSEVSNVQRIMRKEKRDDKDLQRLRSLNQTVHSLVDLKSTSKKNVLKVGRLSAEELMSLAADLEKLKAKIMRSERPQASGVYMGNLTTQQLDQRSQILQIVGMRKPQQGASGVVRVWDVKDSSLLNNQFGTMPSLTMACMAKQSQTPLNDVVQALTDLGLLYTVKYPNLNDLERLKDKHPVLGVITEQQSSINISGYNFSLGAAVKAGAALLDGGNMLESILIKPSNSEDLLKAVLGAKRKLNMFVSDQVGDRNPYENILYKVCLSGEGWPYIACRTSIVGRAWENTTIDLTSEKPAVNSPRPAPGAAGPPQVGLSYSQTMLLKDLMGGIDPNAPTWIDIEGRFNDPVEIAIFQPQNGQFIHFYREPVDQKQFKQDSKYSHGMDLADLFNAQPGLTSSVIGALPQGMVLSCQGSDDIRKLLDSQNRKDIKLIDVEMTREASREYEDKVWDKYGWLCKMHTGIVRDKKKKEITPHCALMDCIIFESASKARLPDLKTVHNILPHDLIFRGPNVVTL

Take `CN1CCN(C2=Nc3ccccc3Oc3ccc(Cl)cc32)CC1`: the Potency entry in assay [1], in assay [2], in assay [3] and in assay [4] was “inactive” each time.
In the case of `CC1=NS(=O)(=O)c2cc(Cl)ccc2N1`, the Potency entry in assay [1], in assay [2], in assay [3] and in assay [4] was “inactive” throughout.
`O=C1Nc2ccc(Cl)cc2[C@@](C#CC2CC2)(C(F)(F)F)O1`: the Potency result in assay [1], in assay [2], in assay [3] and in assay [4] was “inactive” in each case.
On to `CO[C@]12CC[C@@]3(C[C@@H]1[C@](C)(O)C(C)(C)C)[C@@H]1Cc4ccc(O)c5c4[C@@]3(CCN1CC1CC1)[C@H]2O5`, for which the Potency result in assay [1] and in assay [2] was “inactive” in each case. In addition, the Potency in assay [5] was 48.1 µM (active); in assay [6], 30.3 µM (active).
Regarding `C[C@H]1[C@H](NC(=O)/C(=N/OC(C)(C)C(=O)O)c2csc(N)n2)C(=O)N1S(=O)(=O)O` (stereo in doubt), the Potency entry in assay [1], in assay [2], in assay [3] and in assay [4] was “inactive” each time.
As to `CC(C)(C)C(=O)OCOP(=O)(COCCn1cnc2c(N)ncnc21)OCOC(=O)C(C)(C)C`, the Potency result in assay [1], in assay [2], in assay [3] and in assay [4] was “inactive” throughout.
On to `CN(CCOc1ccc(NS(C)(=O)=O)cc1)CCc1ccc(NS(C)(=O)=O)cc1`, for which the Potency entry in assay [1], in assay [2] and in assay [4] was “inactive” each time.
`O=C1CCc2ccc(OCCCCN3CCN(c4cccc(Cl)c4Cl)CC3)cc2N1`: the Potency result in assay [1], in assay [2], in assay [3] and in assay [4] was “inactive” in each case.
For the compound `CC(C)(C)NC(=O)[C@H]1CC[C@H]2[C@@H]3CC[C@H]4NC(=O)C=C[C@]4(C)[C@H]3CC[C@]12C`, the Potency result in assay [1], in assay [2] and in assay [4] was “inactive” each time.
Turning to `OCCN(CCO)c1nc(N2CCCCC2)c2nc(N(CCO)CCO)nc(N3CCCCC3)c2n1`, the Potency result in assay [1], in assay [2], in assay [3] and in assay [4] was “inactive” in each case.
Regarding `Oc1cn2c(n1)Nc1ccc(Cl)c(Cl)c1C2`, the Potency entry in assay [1], in assay [2], in assay [3] and in assay [4] was “inactive” each time.
Regarding `OC(CCN1CCCC1)(c1ccccc1)C1CCCCC1` (stereo not given), the Potency result in assay [1], in assay [2], in assay [3] and in assay [4] was “inactive” throughout.
Consider `CN1C[C@H]2c3ccccc3Oc3ccc(Cl)cc3[C@@H]2C1`, for which the Potency entry in assay [1], in assay [2] and in assay [4] was “inactive” throughout.
For `CC(=O)O[C@]1(C(C)=O)CC[C@H]2[C@@H]3C=C(Cl)C4=CC(=O)[C@@H]5C[C@@H]5[C@]4(C)[C@H]3CC[C@@]21C`, the Potency result in assay [1], in assay [2], in assay [3] and in assay [4] was “inactive” in each case.
Regarding `COC(=O)Nc1nc2ccc(C(=O)c3ccccc3)cc2[nH]1`, in assay [1], the Potency result was “inactive”. For the same compound, the Potency in assay [2] was 3.43 µM (active); in assay [3], 6.85 µM (active); in assay [4], 5.44 µM (active).
As for `Cc1ccc(NC(=O)c2ccc(CN3CCN(C)CC3)cc2)cc1Nc1nccc(-c2cccnc2)n1`, the Potency entry in assay [1] and in assay [3] was “inactive” in each case.
Turning to `CC[C@H](C)C(=O)O[C@H]1C[C@@H](C)C=C2C=C[C@H](C)[C@H](CC[C@@H]3C[C@@H](O)CC(=O)O3)[C@H]21`, the Potency entry in assay [1], in assay [2] and in assay [4] was “inactive” each time.
Regarding `CNS(=O)(=O)Cc1ccc2[nH]cc(CCN(C)C)c2c1`, the Potency result in assay [1], in assay [2] and in assay [4] was “inactive” each time.
`CCN(CC)C(=S)SSC(=S)N(CC)CC`: the Potency in assay [1] was 0.193 µM (active); in assay [2] it was 0.122 µM (active); in assay [3], 0.863 µM (active); in assay [4], 0.193 µM (active).
In the case of `O=c1n(CCCN2CCN(c3cccc(Cl)c3)CC2)nc2ccccn12`, the Potency entry in assay [1], in assay [2], in assay [3] and in assay [4] was “inactive” each time.
Consider `CC12CC3CC(C)(C1)CC(N)(C3)C2`, for which the Potency result in assay [1], in assay [3] and in assay [4] was “inactive” each time.
Take `NC12CC3CC(CC(C3)C1)C2`: the Potency entry in assay [1], in assay [3] and in assay [4] was “inactive” throughout.
Take `Cc1nc(Nc2ncc(C(=O)Nc3c(C)cccc3Cl)s2)cc(N2CCN(CCO)CC2)n1`: the Potency entry in assay [3] and in assay [4] was “inactive” throughout.
As to `CC(=O)N(O)CCCCCNC(=O)CCC(=O)N(O)CCCCCNC(=O)CCC(=O)N(O)CCCCCN`, the Potency entry in assay [1], in assay [3] and in assay [4] was “inactive” throughout.
`CC(C)n1c(C=C[C@H](O)C[C@H](O)CC(=O)O)c(-c2ccc(F)cc2)c2ccccc21`: the Potency is 2.43 µM (active) in assay [2], 7.69 µM (active) in assay [3] and 21.7 µM (active) in assay [4].
`COC(=O)C1=C(C)NC(C)=C(C(=O)OCC(C)C)C1c1ccccc1[N+](=O)[O-]` (stereo not given): the Potency entry in assay [1], in assay [3] and in assay [4] was “inactive” throughout.
For the compound `CCc1c2c(nc3ccc(OC(=O)N4CCC(N5CCCCC5)CC4)cc13)-c1cc3c(c(=O)n1C2)COC(=O)[C@]3(O)CC`, the results for the Potency in assay [2] and in assay [4] were 4.32 µM (active) and 27.3 µM (active), respectively.
Consider `CC(S)C(=O)NCC(=O)O` (stereo not given), for which the Potency entry in assay [1], in assay [3] and in assay [4] was “inactive” throughout.
Take `Nc1ccn([C@@H]2O[C@H](CO)[C@@H](O)C2(F)F)c(=O)n1`: the Potency entry in assay [1] and in assay [4] was “inactive” in each case.
With `O=C1c2cccc3c2[C@H](CCC3)CN1[C@@H]1CN2CCC1CC2`, the Potency result in assay [1], in assay [3] and in assay [4] was “inactive” in each case.
For `N=C(N)c1ccc(OCCCCCOc2ccc(C(=N)N)cc2)cc1`, the Potency in assay [2] is 38.5 µM (active).
Regarding `CN(Cc1cnc2nc(N)nc(N)c2n1)c1ccc(C(=O)N[C@@H](CCC(=O)O)C(=O)O)cc1`, the Potency result in assay [1], in assay [3] and in assay [4] was “inactive” in each case.
Consider `Nc1nc(=S)c2[nH]cnc2[nH]1`, for which the Potency in assay [2] was 17.2 µM (active).
On to `O=C1Cc2cc(CCN3CCN(c4nsc5ccccc45)CC3)c(Cl)cc2N1`, for which the Potency entry in assay [2], in assay [3] and in assay [4] was “inactive” in each case.
With `CCCC(CCC)C(=O)O`, the Potency entry in assay [1] and in assay [4] was “inactive” throughout.
